LDHA inh – blocks human lactate dehydrogenase A; activity change, % (values are at about 110 or 230 µM); purified LDHA, NADH/diaphorase-resazurin fluorescence; stronger effect = lower value; AID 1347041; P00338; 480,000 tested, 0.15% active; in the data active means activity change below about -30%; inconclusive means mostly about -25% to -30%;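 further: plate controls were DMSO wells for no effect and wells without enzyme for full effect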
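Enzyme activity of human lactate dehydrogenase 5 (2 nM; 0.06 mM NADH, 0.2 mM pyruvate, 5 min, RT) is measured via a resazurin/diaphorase fluorescence readout of residual NADH.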
TDP-43 yeast inh – rescues yeast growth from TDP-43 toxicity. Potency, µM (top dose mostly 46.1 µM), inactives show at the top dose growth rescue (activation), usual class: activators. 410,000 tested, 1.8% active. TDP-43 expressing yeast growth rescue, BacTiter-Glo, 24 h. AID 652104; further: potency means the concentration at half of the fitted maximal effect; % of control where 0% means no effect; nearly all actives have a fitted effect of over 50% in size
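Luminescence from BacTiter-Glo reports growth of TDP-43-expressing yeast after 24 hr at 30 deg C with compound. Cells were raffinose-pregrown to mid-log, then seeded in galactose medium at OD600=0.02.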
FUS yeast rescue – rescues growth of FUS-expressing yeast. S. cerevisiae FUS-expressing, growth rescue, OD600, 24 h. Potency, µM (titrated, usually from 76.6 µM), actives largely listed as activators. 390,000 tested, 0.24% active;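 further: potency means the concentration at half of the fitted maximal effect; plate controls were DMSO vehicle for no effect and reference control for full effect; nearly all actives have a fitted effect of over 55% in size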
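Compound concentration series was pinned onto galactose-induced FUS-expressing yeast seeded at OD 0.005. Plates sat 24hr at 30C; absorbance at 600 nm gave growth. DMSO served as background control.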
aSyn yeast inh – rescues yeast growth from alpha-synuclein toxicity | Yeast expressing alpha-synuclein, growth rescue, BacTiter-Glo, 24 h | Potency, µM (highest dose often 46.1 µM), without a hit: at the highest dose growth rescue (activation), usual class: activators | 370,000 tested, 0.14% active; further: potency means the concentration at half of the fitted maximal effect; % of control where 0% means no effect; nearly all actives have a fitted effect of over 65% in size
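Rescue of yeast growth: cells expressing toxic alpha-synuclein, induced in galactose at OD600 0.02, incubated with compound 24 h at 30 C. ATP luminescence quantified growth; inhibitors of toxicity appear as activators.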
PTHR1 ag – PTHR1 (human) receptor agonism; HEK293 GP2 PTHR1 cells, GloSensor cAMP luminescence, 1 h; Potency, µM (highest dose often 115 µM), without a hit: at the highest dose activation, usual class: activators; 410,000 tested, 0.075% active; further: potency means the concentration at half of the fitted maximal effect; nearly all actives have a fitted effect of over 55% in size
Target sequence (Q03431 whole entry, looked up): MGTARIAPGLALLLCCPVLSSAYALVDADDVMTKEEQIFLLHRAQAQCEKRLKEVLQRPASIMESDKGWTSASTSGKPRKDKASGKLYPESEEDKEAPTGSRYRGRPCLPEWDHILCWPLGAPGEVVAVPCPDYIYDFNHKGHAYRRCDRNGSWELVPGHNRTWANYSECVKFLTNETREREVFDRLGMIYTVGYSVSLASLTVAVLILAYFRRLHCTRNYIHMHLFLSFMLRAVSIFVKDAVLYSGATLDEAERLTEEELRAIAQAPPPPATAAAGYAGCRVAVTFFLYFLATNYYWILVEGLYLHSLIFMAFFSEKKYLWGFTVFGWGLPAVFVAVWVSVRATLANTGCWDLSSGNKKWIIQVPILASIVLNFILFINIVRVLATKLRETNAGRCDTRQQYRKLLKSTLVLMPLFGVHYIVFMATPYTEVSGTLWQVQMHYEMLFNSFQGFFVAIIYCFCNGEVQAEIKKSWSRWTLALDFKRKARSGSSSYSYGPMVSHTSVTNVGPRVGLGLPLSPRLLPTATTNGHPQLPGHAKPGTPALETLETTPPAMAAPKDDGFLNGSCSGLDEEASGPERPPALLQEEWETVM
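HEK-293-derived GP2 cells expressing PTHR1 and a GloSensor cAMP reporter, 3,000/well, plated overnight, given luciferin plus IBMX (each 0.5 mM as added) for 1 h at 37 °C, then compound for 1 h at 37 °C. Luminescence was read after 15 min at room temperature.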
Abeta yeast res – restores growth of yeast expressing A-beta42 peptide; yeast expressing A-beta42, growth rescue, OD600, 48 h; response scale: 0% DMSO, 100% iron-clioquinol control; Potency, µM (doses to about 46.1 µM), usual class: activators; 410,000 tested, 0.063% active; AID 1347071; further: potency means the concentration at half of the fitted maximal effect; nearly all actives have a fitted effect of over 55% in size
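Yeast A-beta toxicity model in growth medium with pinned compounds, 48 h at 30 C; growth read as absorbance at 600 nm. Normalized to FeCl3/clioquinol equimolar mix (positive) and DMSO (negative).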
Numbers without * were called inactive; i = inactive; ? = inconclusive; · = not tested or not shown; [ ] = dose if it differs, or a comment. Sampled rows, rich in hits. Any-hit rate of the full collection: about 1.9%. Unless noted, the call rests on the fitted dose curve; in most records, active means well fitted curve in the direction sought with a large enough effect; inconclusive means small, poorly fitted or top-dose-only effect, or another doubt; inactive means no such curve, though single readings can be large; an effect the other way counts as inactive or inconclusive.

SMILES	LDHA inh	TDP-43 yeast inh	FUS yeast rescue	aSyn yeast inh	PTHR1 ag	Abeta yeast res
CCOC(=O)[C@@H]1[C@H]2COc3cc(OC)ccc3[C@@H]2N2C(=O)N(c3ccc(Cl)cc3)C(=O)[C@]12C	-6	7%	28µM*	-4%	-18%	i
CC(C)CNc1nc(C(=O)Nc2nnc(C(C)(C)C)s2)cs1	6	·	·	·	·	·
CC(C)Oc1ccc(/C=C(/C#N)C(=O)c2ccccc2F)cc1	5	·	·	·	·	·
Ic1ccc(SN(Cc2ccco2)Sc2ccc(I)cc2)cc1	8	·	·	·	·	·
Cc1cccc(CCNc2ncnc3onc(-c4ccc(Cl)cc4)c23)c1	-6	35µM*	i	·	-32%	i
Cc1ccc(OCC(=O)NNC(=S)NC(=O)COc2ccccc2)cc1	-11	·	·	·	·	·
O=c1ccc2ccccc2c2ccccc12	-2	3.2µM*	i	?	-13%	i
COc1ccc(CNC(=O)C(=O)Nc2ccc(C)cc2C)cc1	-31*	·	·	·	·	·
COc1ccccc1N1CCN(C(=O)c2cc(=O)c3c(C)cc(C)cc3o2)CC1	-2	25µM*	i	-3%	-18%	i
Cc1ccc(C)c(-c2ccc(=O)n(Cc3cccc(Br)c3)n2)c1	2	24%	i	14%	-59%	i
N#Cc1cn(CC(=O)NCc2ccc(F)cc2)c2ccccc12	-8	·	·	·	·	·
CCOC(=O)c1cc(NC(=O)C(c2ccccc2)c2ccccc2)ccc1N1CCOCC1	10	·	·	·	·	·
Cc1ccc(NC(=O)c2ccc3c(Cl)c4c(nc3c2)CCCC4)c(Cl)c1	-1	·	·	·	·	·
Cn1c(=O)c2c(nc(N3CCCCC3)n2CC(=O)C23CC4CC(CC(C4)C2)C3)n(C)c1=O	-3	·	·	·	·	·
Cc1ccc(S(=O)(=O)N(C)C[C@@H]2Oc3ncc(C#CCC(C)C)cc3C(=O)N([C@H](C)CO)C[C@H]2C)cc1	-12	25µM*	28µM*	6%	-9%	i
CCc1cc(C(=O)c2ccccc2)c(N)s1	0	11µM*	i	2%	-5%	i
COc1cc(OC)c(C(=O)OCN2C(=O)c3ccccc3C2=O)cc1OC	6	-1%	i	-8%	i	i
CN(C1=C(NC(=O)c2ccccc2)C(=O)c2ccccc2C1=O)C1CCS(=O)(=O)C1 (stereo not given)	14	0%	i	10%	-12%	i
CCOc1ccc(-n2c(C)cc(C(=O)CCl)c2C)cc1	-7	8.9µM*	i	-22%	-14%	i
O=C(CCCSc1nc2ccccc2s1)Nc1ccc(F)cc1	5	·	·	·	·	·
Cc1ccc(Nc2nc(COC(=O)C3CC3)cs2)cc1	-3	13µM*	i	-24%	i	i
CCc1cc(=O)n(CC(=O)N2CCCCC2CC)c(-c2ccccc2)n1 (stereo not given)	0	·	·	·	·	·
CN(CC(=O)Nc1ccccc1Br)C(=O)CCSc1ccc(F)cc1	-4	14µM*	i	12%	-41%	i
COc1cc2c(cc1OC)/C(=C/S(=O)(=O)c1ccc(C)c(C)c1)NCC2	-4	·	·	·	·	·
CCOC(=O)Cn1c(S(=O)(=O)Cc2ccc(Cl)cc2)nc(-c2ccccc2)c1-c1ccccc1	-8	1%	i	-3%	i	i
COc1ccc(CN2C(=O)c3cccnc3C2Nc2ccc(OC)c(Cl)c2)cc1 (stereo not given)	0	-7%	32µM*	1%	1%[57.5 µM]	i
Cc1oc2c(c1C(=O)O)C(=O)c1ccccc1C2=O	15	-45%	i	9%	-4%	i
N#CC1=C(N)N(c2ccccc2)C(=O)C1	3	16%	i	5%	i	i
N#CC(C#N)=C1C=CC=CN1/C(=C\c1ccccc1)C(=O)c1cccs1	2	4.5µM*	i	?	-24%	i
Cc1cc(F)ccc1S(=O)(=O)Nc1ccc2oc3c(c2c1)CC(C)CC3 (stereo not given)	-4	35µM*	i	·	-17%	i

Bioassay records as filed in PubChem.
